Bioassay records as filed in PubChem BioAssay.
This excerpt belongs to a sample that is enriched for hits.
HT1080NT lethal: kills 2HG-producing HT-1080-NT fibrosarcoma cells; HT-1080-NT fibrosarcoma viability, CellTiter-Glo ATP luminescence, 48 h; Potency, µM (highest dose often 46.1 µM), most hits filed as cytotoxic; 1.6% of 360,000 active;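 also: NT is the 2HG producing partner of a matched IDH1 knockdown line; nearly all actives have a fitted effect of over 55% in size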
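Luminescent CellTiter-Glo readout after 48 hours of compound exposure at 37 degrees C defined viability of HT-1080-NT cells. Activity was normalized to DMSO wells and cell-free media wells; concentration-response curves were fitted and assigned curve classes.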
TDP1 cell CPT: DT40-hTDP1 cell growth loss with CPT; chicken DT40 Tdp1-/-;hTDP1 cells + 20 nM CPT, ATP luminescence, 48 h; Potency, µM (top dose mostly 46.2 µM), hits mostly inhibitors; 12% of 420,000 active; also: nearly all actives have a fitted effect of over 55% in size
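Cell growth measured by CellTiter-Glo luminescence after a minimum 48 h, 37 C compound exposure with 20 nM CPT in Tdp1-knockout DT40 cells stably expressing hTDP1, seeded 400/well; qHTS titration format.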
IL1B secr inh: blocks inflammasome-driven IL-1 beta release; activity change, % at 57.5 µM; THP-1 LPS/ATP IL-1B secretion, AlphaLISA, 16 h; hits give low values; 4.7% of 360,000 active; in the data active = activity change below about -50%; inconclusive = mostly about -30% to -49%
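Secreted IL-1B measured by AlphaLISA bead assay after 16 h compound exposure of THP-1 cells; compounds (final up to 57.5 uM) added 1 h before LPS (250 ng/mL) and ATP (1.25 mM) stimulation; lower signal means less secretion.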
TDP1 cell noCPT: qHTS for Inhibitors of human tyrosyl-DNA phosphodiesterase 1 (TDP1): qHTS in cells in absence of CPT; DT40 Tdp1-/- hTDP1 cells, no CPT, ATP luminescence, 48 h; Potency, µM (top dose mostly 46.2 µM), hits mostly inhibitors; 15% of 420,000 active; AID 686978, 2013; also: nearly all actives have a fitted effect of over 55% in size
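No-CPT arm: Tdp1-/-;hTDP1 DT40 cells (400/well) plus compounds, incubated ≥48 hr at 37 °C. Readout CellTiter-Glo luminescence.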
ALOX12 inh: inhibitors of human 12S-lipoxygenase ALOX12 | P18054 | purified 12hLO, xylenol orange hydroperoxide absorbance | Potency, µM (series often up to 108 µM), actives largely listed as inhibitors | 1.1% of 580,000 active
Target sequence (P18054 whole entry, looked up): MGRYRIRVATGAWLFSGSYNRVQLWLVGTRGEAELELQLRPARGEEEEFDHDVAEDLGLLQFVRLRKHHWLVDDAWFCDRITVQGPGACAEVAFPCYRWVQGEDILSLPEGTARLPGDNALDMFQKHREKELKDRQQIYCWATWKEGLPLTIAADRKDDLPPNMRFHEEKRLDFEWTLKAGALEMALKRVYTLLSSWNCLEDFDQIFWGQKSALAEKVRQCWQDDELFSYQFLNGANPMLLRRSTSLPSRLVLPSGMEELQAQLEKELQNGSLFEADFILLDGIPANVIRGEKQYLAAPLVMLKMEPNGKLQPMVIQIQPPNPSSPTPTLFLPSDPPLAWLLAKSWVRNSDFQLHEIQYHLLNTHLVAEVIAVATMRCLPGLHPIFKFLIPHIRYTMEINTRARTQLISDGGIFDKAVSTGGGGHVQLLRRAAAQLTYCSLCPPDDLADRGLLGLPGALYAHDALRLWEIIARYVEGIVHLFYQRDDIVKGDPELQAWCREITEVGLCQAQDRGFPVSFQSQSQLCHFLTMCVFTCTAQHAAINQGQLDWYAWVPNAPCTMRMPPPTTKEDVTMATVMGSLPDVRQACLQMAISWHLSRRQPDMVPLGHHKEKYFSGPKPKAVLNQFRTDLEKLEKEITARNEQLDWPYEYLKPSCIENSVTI
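Purified human 12hLO (150 nM final) in 25 mM Hepes, 0.01% Triton X-100, pH 7.0 was preincubated 15 min at room temperature with compound. Then 40 uM arachidonic acid was added, 30 min. Hydroperoxide was read by Fe-XO absorbance ratio 573/405 nm.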
HT1080 IDH1KD tx: toxicity to HT-1080 IDH1 knockdown cells (counter line); HT-1080 IDH1 knockdown viability, ATP luminescence, 48 h; Potency, µM (titrated, usually from 46.1 µM), most hits filed as cytotoxic; 2% of 360,000 active; AID 686971
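CellTiter-Glo luminescence after 48 h compound exposure at 37 degrees C of IDH1-knockdown HT-1080 cells in 5% FBS RPMI. %Activity scaled between DMSO wells and cell-free media wells, with curves fitted and assigned curve classes.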
Large screens that a line does not name were inactive. Unless noted, calls follow the shape of the dose curve; as a rule, active = well fitted curve in the direction sought with a large enough effect; inconclusive = small, poorly fitted or top-dose-only effect, or another doubt; inactive = no such curve, though single readings can be large; an effect the other way counts as inactive or inconclusive.

COc1cc2oc(=O)cc(-c3ccc(-c4ccc(O)cc4)cc3)c2c(OC)c1OC	TDP1 cell CPT inconclusive, TDP1 cell noCPT 18µM
C=CCOc1cccc(NC(=O)C(C)(C)C)c1	none (no result: HT1080NT lethal, TDP1 cell CPT, IL1B secr inh, TDP1 cell noCPT, HT1080 IDH1KD tx)
O=C(COCC(=O)Nc1cccc(C(F)(F)F)c1)Nc1cccc(C(F)(F)F)c1	HT1080NT lethal inconclusive, TDP1 cell CPT inconclusive, IL1B secr inh inconclusive, TDP1 cell noCPT 26µM, HT1080 IDH1KD tx inconclusive
COc1ccc(CN[C@H]2CS(=O)(=O)C[C@@H]2S(=O)(=O)c2cccs2)cc1	none (no result: HT1080NT lethal, TDP1 cell CPT, IL1B secr inh, TDP1 cell noCPT, HT1080 IDH1KD tx)
CC(=O)N(/N=C/c1cccc(C)c1)c1nc(-c2ccc(Br)cc2)cs1	TDP1 cell CPT 21µM, TDP1 cell noCPT inconclusive
COc1ccc2c(c1)CCN=C2C[C@H]1CN(C(=O)c2ccc(C#N)cc2)CC[C@H]1CC(=O)O	ALOX12 inh 63.1µM (no result: HT1080NT lethal, TDP1 cell CPT, IL1B secr inh, TDP1 cell noCPT, HT1080 IDH1KD tx)
COc1ccc(-c2nc(C(=O)N3CCOCC3)nn2-c2ccccc2Cl)cc1	none (no result: HT1080NT lethal, TDP1 cell CPT, IL1B secr inh, TDP1 cell noCPT, HT1080 IDH1KD tx)
CC(NCC(=O)Nc1ccccc1C(=O)NC1CC1)c1ccc(Cl)cc1 (stereo not drawn)	TDP1 cell CPT inconclusive, IL1B secr inh inconclusive, TDP1 cell noCPT 11.6µM
O=C(COc1ccc(S(=O)(=O)NC2CCCCC2)cc1Cl)Nc1ccc2c(c1)OCO2	HT1080NT lethal inconclusive, TDP1 cell CPT inconclusive, IL1B secr inh -59, TDP1 cell noCPT inconclusive, HT1080 IDH1KD tx inconclusive
CC(=O)c1cc(-c2ccccc2)n(CCC(=O)NC2CCCCCCC2)c1C	HT1080NT lethal inconclusive, TDP1 cell CPT inconclusive, TDP1 cell noCPT 23µM
O=C(OCC(=O)N1CCN(C(=O)c2ccco2)CC1)c1cc(-c2ccc(F)cc2)nc2ccccc12	IL1B secr inh -51
O=C(OCC(=O)N1CCN(C(=O)c2ccco2)CC1)c1cc(-c2cccc(Br)c2)nc2ccccc12	TDP1 cell CPT inconclusive, IL1B secr inh -67, ALOX12 inh inconclusive
COc1ccc(NC(=O)c2nn(-c3ccccc3C)c(=O)cc2OC)cc1	none (no result: HT1080NT lethal, TDP1 cell CPT, IL1B secr inh, TDP1 cell noCPT, HT1080 IDH1KD tx)
O=C(COC(=O)c1ccccc1SCC(=O)N1CCCC1)Nc1ccccc1C(F)(F)F	none
Cc1ccc(NC(=O)COC(=O)c2ccc(Cl)c(S(=O)(=O)N3CCCCCC3)c2)c(C)c1	none (no result: HT1080NT lethal, TDP1 cell CPT, IL1B secr inh, TDP1 cell noCPT, HT1080 IDH1KD tx)
CCN1c2cc(C(=O)Nc3ccc(Br)cc3)ccc2C(=O)N2CCCCCC21 (stereo not drawn)	none (no result: HT1080NT lethal, TDP1 cell CPT, IL1B secr inh, TDP1 cell noCPT, HT1080 IDH1KD tx)
O=C(CCC(=O)N1CCCCCC1)Nc1ccc([N+](=O)[O-])cc1	HT1080NT lethal 6.5µM, HT1080 IDH1KD tx inconclusive
COc1ccc(C(=O)n2nnc3ccccc32)cc1Br	TDP1 cell CPT 16.4µM, TDP1 cell noCPT inconclusive (no result: ALOX12 inh)
O=C1N(C2CCN(Cc3ccc(C(F)(F)F)cc3)CC2)Cc2cccn21	none (no result: HT1080NT lethal, TDP1 cell CPT, IL1B secr inh, TDP1 cell noCPT, HT1080 IDH1KD tx)
CCN(CC)S(=O)(=O)c1cc(NC(=O)c2cc([N+](=O)[O-])ccc2N2CCOCC2)ccc1C	TDP1 cell CPT inconclusive, TDP1 cell noCPT 16µM
O=C(CN1C(=O)CSc2ccccc21)NOCc1ccccc1	none (no result: HT1080NT lethal, TDP1 cell CPT, IL1B secr inh, TDP1 cell noCPT, HT1080 IDH1KD tx)
Cc1ccc(NC(=O)/C(C#N)=C\c2ccc(-c3ccc(Cl)cc3)o2)c(C)c1	TDP1 cell CPT 12µM (no result: HT1080NT lethal, IL1B secr inh, HT1080 IDH1KD tx)
COc1ccc(C(=O)/C=C/c2ccc(OC(=O)c3cc(OC)c(OC)c(OC)c3)cc2)cc1	HT1080NT lethal inconclusive, TDP1 cell CPT inconclusive, IL1B secr inh -83, TDP1 cell noCPT 21µM, HT1080 IDH1KD tx inconclusive
CC(Cc1cccs1)NC(=S)Nc1ccc(Cl)c(Cl)c1 (stereo not drawn)	HT1080NT lethal inconclusive, TDP1 cell CPT 21µM, IL1B secr inh -95, TDP1 cell noCPT inconclusive, ALOX12 inh 32µM
CCOC(=O)c1c(-c2ccc(C)o2)csc1NC(=O)CN1CCOCC1	TDP1 cell CPT 16.4µM, TDP1 cell noCPT 16.4µM
CCOc1ccc(C(=O)/C=C/c2cc(OC)c(OC)c(OC)c2)cc1	HT1080NT lethal inconclusive, TDP1 cell CPT 10µM, IL1B secr inh -94, TDP1 cell noCPT 8.2µM, HT1080 IDH1KD tx 16µM
Cc1ccc(C(=O)O)c(OCC(=O)NCc2ccco2)c1	none (no result: HT1080NT lethal, TDP1 cell CPT, IL1B secr inh, TDP1 cell noCPT, HT1080 IDH1KD tx)
